For part of these data: Measured potencies and affinities stand elsewhere.
Experiments:
[1] = test system: Staphylococcus aureus; assay: Antibacterial activity against Staphylococcus aureus MRSA ATCC 43300 (CO-ADD:GP_020); MIC in CAMBH media using NBS plates, by Resazurin F(560/590); format: functional; settings: Concentration 20 uM, ASSAY_TEST Inhibition of Bacterial Growth, detection method Resazurin, Fluorescence (ex560/em590), MEDIA CAMHB, plate type 384well, CORNING #3640, time 18 hr
[2] = test system: Acinetobacter baumannii; assay: Antibacterial activity against Acinetobacter baumannii ATCC 19606 (CO-ADD:GN_034); MIC in CAMBH media using NBS plates, by Resazurin F(560/590); format: functional; settings: Concentration 20 uM, ASSAY_TEST Inhibition of Bacterial Growth, detection method Resazurin, Fluorescence (ex560/em590), MEDIA CAMHB, plate type 384well, CORNING #3640, time 18 hr
[3] = test system: Escherichia coli; assay: Antibacterial activity against Escherichia coli ATCC 25922 (CO-ADD:GN_001); MIC in CAMBH media using NBS plates, by Resazurin F(560/590); format: functional; settings: Concentration 20 uM, ASSAY_TEST Inhibition of Bacterial Growth, detection method Resazurin, Fluorescence (ex560/em590), MEDIA CAMHB, plate type 384well, CORNING #3640, time 18 hr
[4] = test system: Klebsiella pneumoniae; settings: Concentration 20 uM; ASSAY_TEST Inhibition of Bacterial Growth; detection method Absorption (OD600); MEDIA CAMHB; plate type 384well; NBS; CORNING #3640; time 18 hr
[5] = test system: Candida albicans; settings: 20 µM
[6] = test system: Cryptococcus neoformans; settings: Concentration 20 uM; ASSAY_TEST Inhibition of Fungal Growth; detection method Resazurin; Absorption (OD600-OD570); plate type 384well; NBS; CORNING #3640

SMILES	Inhibition [1]	Inhibition [2]	Inhibition [3]	Inhibition [4]	Inhibition [5]	Inhibition [6]
Clc1cc2c(nn1)Nc1ccccc1S2	-2.08%	9.37%	10.31%	10.14%	0.32%	-16.64%
N=C(N)NS(=O)(=O)c1ccc(/N=C2/C(=O)Nc3ccccc32)cc1	10.79%	2.06%	11.61%	5.69%	-0.17%	-10.75%
Cc1cc2c(cc1C)NC1=C(O)C(c3cccc(O)c3)OC1=N2 (stereo not given)	3.69%	4.58%	-10.78%	28.82%	3.61%	-0.13%
COC1OC(O)C(NC(=O)C(F)(F)F)CC1O (stereo not given)	15.69%	9.13%	5.88%	16.01%	3.69%	-8.11%
Clc1ccccc1-c1nc2ccccc2[nH]1	11.4%	-8.21%	9.05%	12.13%	4.17%	-6.44%
Oc1ccc(Cc2ccccc2Cl)c(O)c1	14.48%	-16.11%	10.23%	8.44%	-1.58%	-12.35%
Nn1c(Cc2ccccc2)nnc1Cc1ccccc1	7.31%	16.12%	-0.96%	11.84%	2.51%	-5.12%
O=C1c2ccccc2C(=O)c2[nH]cnc21	-4.2%	-6.06%	-19.22%	13.37%	6.65%	21.89%
CC1(C)N=C(N)N=C(NCCCOc2ccc([N+](=O)[O-])cc2)N1.CCS(=O)(=O)O	25.11%	-9.38%	11.82%	18.17%	-1.81%	-10.08%
O=C1CCC(NC(=O)c2ccccc2)C(=O)N1 (stereo not given)	13.55%	6.82%	7.42%	5.68%	1.37%	-6.13%
CN(c1cccnc1)c1[nH]cnc2nncc1-2	-13.03%	-4.86%	-0.96%	-0.91%	0.07%	-5.56%
COc1ccc(OC)c(NC(=O)c2cc3oc4ccccc4c3cc2O)c1	13.76%	8.19%	5.92%	9.42%	-3.33%	-0.7%
Cc1cc2nc3ccc(N(C)C)cc3[s+]c2cc1N.[Cl-] [TOLONIUM CHLORIDE]	-5.05%	-12.21%	2.47%	19.75%	1.87%	-7.34%
CCOC(=O)CC1(C)NC(C(=O)O)C(C)(C)S1 (stereo not given)	-14.37%	0.02%	-11.39%	5.07%	3.25%	0.86%
CN(C)C(=S)/N=c1\ssc(=S)n1Cc1ccco1	13.2%	6.63%	0.6%	0.81%	2.24%	5.1%
c1ccc(-c2nnc(-c3ccccn3)[nH]2)nc1	12.66%	11.56%	-1.7%	7.68%	4.71%	-5.04%
CC12CCC(/C(=N/c3ccc(/N=C4\C(=O)C5(C)CCC4C5(C)C)cc3)C1=O)C2(C)C	-7.11%	-9.62%	14.23%	11.61%	0.19%	-4.9%
NC(=O)Nc1n[nH]c(-c2ccccc2)n1	-5.91%	-11.11%	-7.81%	2.72%	1.88%	1.04%
Nc1nnc(S)n1-c1ccc(Cl)cc1	10.79%	-9.57%	13.33%	-2.18%	11.3%	-11.28%
CC1=NCC(C)c2ccccc21 (stereo not given)	18.64%	-4.26%	9.51%	8.39%	-2.04%	-2.64%
CC(C)(C)c1ccc(OC(=O)c2ccccc2)cc1	-7.46%	6.71%	7.42%	8.33%	9.75%	-15.41%
CNC1(C(N)=O)CCNCC1	10.6%	-11.41%	16.83%	15.69%	-0.33%	-6.49%
O=C(O)C(c1ccccc1)C1(O)CCCCC1 (stereo not given)	4.6%	-11.34%	11.15%	5.64%	0.92%	-11.66%

SMILES	Inhibition [1]	Inhibition [2]	Inhibition [3]	Inhibition [4]	Inhibition [5]	Inhibition [6]
CCCNC(=O)c1ccc(S(N)(=O)=O)cc1	24.95%	-15.44%	7.13%	13.6%	-0.57%	-5.61%
CC(C)c1cc(C(C)C)n2nc(N)nc2n1	6.67%	8.95%	5.1%	0.39%	-0.42%	-7.51%
O=C(Nc1cccnc1)c1cccc([N+](=O)[O-])c1	12.72%	4.9%	8.22%	4.62%	7.68%	-5.39%
COc1ccc(/N=N/c2ccc(N)nc2N)cc1	0.3%	-8.88%	5.08%	7.55%	4.94%	-6.06%
COc1cc(NCc2ccccc2O)c2ncccc2c1	-0.91%	-6.99%	7.11%	7.53%	4.54%	-12.51%
CCN(CC)c1ccc(/C=C/c2cc(-c3ccccc3)c3ccccc3n2)cc1	16.67%	5.92%	4.61%	11.78%	4.35%	-9.69%
Cc1ccc(Nc2nnc(-c3ccc4c(c3)OCO4)o2)c(C)c1	30.86%	-8.42%	5.86%	21.23%	28.8%	-3.73%
COc1ccccc1NC(=O)Nc1cc(C(C)C)ccc1C	13.43%	2.93%	-1.81%	-0.93%	0.16%	-4.04%
NC(=O)c1cc(C(N)=O)nc(Cl)n1	12.7%	0.04%	10.33%	2.11%	-2.97%	-9.62%
C1=Cc2ccccc2Nc2ccccc21 [IMINOSTILBENE]	-1.85%	-14.24%	12.01%	3.59%	3.51%	-15.72%
COc1ccc(NC(=O)c2cc3ccc4c5ccccc5[nH]c4c3cc2O)cc1	16.09%	5.56%	1.69%	7.19%	-5.12%	1.29%
S=c1c2nc[nH]c2ncn1CCSC1=NC=NC2=NC=NC21 (stereo not given)	4.54%	-14.19%	7.44%	7.27%	5.38%	-9.8%
O=C1OC(CN(Cc2ccccc2)Cc2ccccc2)CN1/N=C/c1ccc([N+](=O)[O-])o1 (stereo not given)	-19.95%	-14.51%	10.29%	6.15%	10.5%	-4.47%
COc1cc2c(c3c1c(=O)c1cccc(F)c1n3C)C=CC(C)(C)O2	18.94%	5.21%	5.53%	10.26%	1.02%	-11.93%
CCOc1ccc2sc(NS(=O)(=O)c3ccc(N)cc3)nc2c1	-6.39%	-10.5%	7.14%	12.93%	4%	-12.92%
CCC1=[N+]([O-])[N+]([O-])=C(c2ccccc2)/C1=N/O	10.92%	10.01%	-4.02%	8.43%	7.14%	-1.35%
Cc1cc2nc(-c3ccccn3)c(-c3ccccn3)nc2cc1C	-0.99%	3.74%	8.69%	9.38%	1.37%	-10.29%
CC1=CC2(C)NC(=O)C(C)C12 (stereo not given)	9.76%	-10.3%	6.64%	6.26%	-0.72%	-9.55%
CCOC(=O)c1cc(-c2cccnc2)nc2c(Cl)cc(Cl)cc12	15.12%	-10.84%	5.86%	9.75%	4.8%	-6.65%
O=C(O)c1cc(N2C(=O)C=CC2=O)cc(N2C(=O)C=CC2=O)c1	-1.11%	-6.34%	5.17%	6.14%	5.6%	-4%
O=C(OCC(O)COC(=O)c1cccnc1)c1cccnc1	6.08%	10.73%	2.79%	3.04%	1.84%	-7.06%
C1CCCC(NC2=NCCO2)CCC1	-8.35%	-11.54%	-9.72%	4.38%	-2.21%	-3.14%
